This is part of a sample that, as a whole, favours compounds with a hit. Of some 83,000 tested, about 20% had one in any assay.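 The endpoint reported here, percent growth, reads 100 for growth as untreated, 0 for no net growth and -100 for all cells dead.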 Unmarked numbers belong to inactive results. The source made the active and inactive calls. Rule for the calls: active = growth percent below 10; inactive = the rest.
What was measured:
Assay in all cases: NCI-60 one-dose screen, 48 h (100 = growth as untreated, 0 = no growth, -100 = all killed)
Conditions in all cases: 10 µM unless noted
[1] = system: SR leukemia
[2] = system: RPMI-8226 leukemia
[3] = system: OVCAR-8 ovarian
[4] = system: OVCAR-5 ovarian
[5] = system: OVCAR-4 ovarian
[6] = system: SK-OV-3 ovarian
[7] = system: IGROV1 ovarian
[8] = system: HS 578T breast
[9] = system: NCI/ADR-RES ovarian
[10] = system: T-47D breast
[11] = system: BT-549 breast
[12] = system: MDA-MB-435 melanoma
[13] = system: SW-620 colon
[14] = system: MCF7 breast
[15] = system: HCT-116 colon
[16] = system: KM12 colon
[17] = system: OVCAR-3 ovarian
[18] = system: HCC-2998 colon

Compound	growth [1]	growth [2]	growth [3]	growth [4]	growth [5]	growth [6]	growth [7]	growth [8]	growth [9]	growth [10]	growth [11]	growth [12]	growth [13]	growth [14]	growth [15]	growth [16]	growth [17]	growth [18]
COc1ccc(CN2c3ccccc3Sc3ccccc32)cc1O	16.1%	24.4%	22.1%	86%	45.7%	29.1%	30.2%	33%	18.5%	27.5%	54.5%	0.932% (active)	31%	26%	12.9%	17.6%		
OCCN1CCN(c2nc(Nc3ccc(-c4nc5ccccc5[nH]4)cc3)c3cn[nH]c3n2)CC1	-61.1% (active)	-48.5% (active)	-91% (active)	-76.2% (active)	-74.6% (active)	-95.9% (active)	-78% (active)	-47% (active)	-77.3% (active)	-68.4% (active)	-52.3% (active)	-89.9% (active)	-85.4% (active)	-74.4% (active)	-80.1% (active)	-73.1% (active)		
COc1cc(-c2nc(C(=O)NCC(=O)NO)nn2-c2ccc(Cl)cc2)cc(OC)c1OC	84.8%	105%	98.5%	93.3%	105%	93.3%	112%		106%	88.2%	105%	100%	97.1%	92.2%	101%	95.9%	103%	
CC/C=C\C[C@H]1C/C=C2/C(=O)C=C[C@H]2C/C=C\CCCC(=O)O1	4.6% (active)	-10% (active)	0.796% (active)	87.8%	29.5%	37.3%	12.4%		22.4%	27.4%	32%	9.04% (active)	25.4%	46.2%	-41.9% (active)	-3.28% (active)	6.53% (active)	
CCN=C1C=CC(=C(c2ccc(N)cc2)c2ccc(N(CC)CC)c(C)c2)C=C1	-17.6% (active)	-30.8% (active)	1.54% (active)	18.2%	24.2%	6.51% (active)	11.6%	-24.6% (active)	67.7%	1.14% (active)	-31.8% (active)	-41.2% (active)	4.24% (active)	-11.5% (active)	-17.5% (active)	-88.4% (active)		-4.16% (active)
O=c1ccccc(-c2ccc(Br)cc2)c1O	4.69% (active)	9.5% (active)	13%	54.9%	30%	19.7%	12.4%		7.78% (active)	26.7%	23.8%	25.8%		14.3%	18.6%	24.6%	25.8%	41.5%
C#CC(F)(F)[C@]1(O)CC[C@H]2[C@@H]3CCC4=CC(=O)CCC4=C3[C@@H](c3ccc(C4CC4)cc3)C[C@@]21C	-38.7% (active)	-42.5% (active)	24.8%	9.97% (active)	10.9%	-79.4% (active)	-48.5% (active)		11%	17.5%	73.1%	85.1%	18.5%	36.9%	75.8%	6.36% (active)	-73.4% (active)	92%
COc1ccc(/C=C2\Oc3cc(OCCCCN4CCCC4)ccc3C2=O)cc1	-25.3% (active)	80.7%	91.1%	93.4%	92.3%	113%	81.2%		95.1%	87.8%	82.3%	96.5%	13.4%	39.6%	5.32% (active)	70.5%	94.3%	91%
COC(=O)c1ccc2oc(NC(=O)c3ccc(Nc4ccc([N+](=O)[O-])cc4C)c([N+](=O)[O-])c3)nc2c1	111%	108%	104%	109%	100%	102%	104%	93.2%	106%	96%	110%	100%	103%	97.6%	106%	103%		
COc1ccc(Nc2cc(C)nc(N3CCN(c4ccnc5cc(Cl)ccc45)CC3)n2)cc1	-4.15% (active)	16.2%	53.6%	73.4%	36.6%	51%	-11% (active)			7.42% (active)	51.2%	2.27% (active)	25.4%	9.32% (active)	0.65% (active)	23.1%	6.63% (active)	41.2%
COc1ccc2c(c1)C(=O)/C(=C/c1ccccn1)CC2	7.35% (active)	-10.3% (active)	85.4%	92.1%	83.8%	98%	85.6%	98.1%	88.6%	54.2%	96.4%	57.4%	57.5%	15.1%	26.3%	-10% (active)		
COc1cc(-c2nc3ccccc3[nH]2)ccc1OCc1nnc(-c2ccc(CC(C)C)cc2)o1	80.2%	83%	92.2%	114%	90.9%	99.1%	92.3%	87.4%	89.8%	57.2%	88.5%	98%	103%	79.6%	82%	102%		119%
CCCCn1c(-c2ccc(C(=O)O/N=C(\N)c3ccc4c(c3)OCO4)cc2)nc(-c2ccccc2)c1-c1ccccc1	-29.2% (active)	29.6%	44.5%	54.1%	40.1%	89.5%	-68.5% (active)		18.6%	0.0231% (active)		46.1%	60.3%		4.35% (active)	36.8%	38.5%	61.5%
COc1cccc(/C=C2\SC(=Nc3ccc(NC(C)=O)cc3)NC2=O)c1OC	94.8%	96.7%	93%	91.7%	100%	91.3%	103%	70.5%	102%	89.2%	97.8%	52.1%	92%	92.6%	98%	89.4%		101%
O=C(Cc1ccccc1Nc1c(Cl)cccc1Cl)NN1C(=O)/C(=C/c2ccc(Br)cc2)SC1=S	132%	106%	100%	100%	114%	100%	97.7%	96.4%	105%	107%	105%	107%	98.5%	100%	103%	107%		106%
CC[C@]1(O)C[C@@H]2CN(CCc3c([nH]c4ccccc34)[C@@](C(=O)OC)(c3cc4c(cc3OC)N(C)[C@H]3[C@@](O)(C(N)=O)[C@H](O)[C@]5(CC)[C@@H]6C[C@@H]6CN6CC[C@]43[C@@H]65)C2)C1	12.1%	13.8%	15.9%	52.2%	52%	14.8%		30.2%	9.52% (active)	92.9%	11.5%	-40% (active)	26.7%	18.9%	6.89% (active)	11.9%	6.81% (active)	24.9%
O=C(CCCCC(=O)N/N=C\c1ccccc1O)N/N=C\c1ccccc1O	19.7%	50.2%	41.7%	59%	70.3%	40.3%	27.2%		41.6%	35.5%	38.4%			27.5%	25.5%	33.6%		21.4%
COc1ccc(-n2nc(C)c3c(Nc4ccc(NC(=O)Nc5cc(C(F)(F)F)ccc5F)cc4)ncnc32)cc1	28.4%	4.77% (active)	26.4%	25.1%	57.8%	29.5%		28.4%	24.1%	11.8%	65.4%	53%	46%	34.2%	22%	16.5%	25.2%	21.2%
